Laboratory results from PubChem BioAssay AID651947 (Broad Institute, 2012).
Measured potencies and affinities stand elsewhere. Results filed as inconclusive are left out. Values without a mark were called inactive.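 How the source made its calls: active means luminescence drop in HepG2 cells whose fitted half-effect dose is at most twice the top valid dose; inconclusive means flat curve with 30 to 70% signal loss, or unreliable fit; inactive means the rest.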

Test: cytotoxicity in HepG2 cells, dose response, cytotoxicity control, cell-based, plate reader, dry powder (AID 651947)
Details: HepG2 viability, ATP luminescence (CellTiter-Glo), 48 h, stronger effect = lower value; at 26 µM unless noted

Structure (SMILES) | max activity
c1ccc(CNc2nnc(-c3ccccc3)o2)cc1 | 25.5% [at 0.195 µM]
CC1(O)CN(CCSc2nnc(-c3ccccc3)o2)C1 | -33.4% [at 0.195 µM]
Fc1cccc(-c2nnc(SCc3ccccn3)o2)c1 | 26.1% [at 12 µM]
FC(F)(F)Oc1ccccc1CSc1nnc(-c2ccccc2)o1 | -50.7% [at 1.6 µM]
Fc1ccccc1CSc1nnc(-c2ccccc2)o1 | -57.5%
